# Results published in paper PMC11062922 (Nature Chemical Biology, 2023).
# Like-named read-outs stand apart in the source and are kept apart here.
# Legend:
# Set-up in all cases: species or system human, MV4-11 + K-562 + COLO205 + SK-N-BE2 + OVCAR-8
# [1] = test system: CSNK2A2; settings: read-out: apparent Kd, compound concentrations: 100 nM and 1000 nM (sheet 'Samples'), n = 1
# [2] = test system: DDR1; settings: read-out: apparent Kd, n = 1
# [3] = test system: DDR2; settings: read-out: apparent Kd; compound concentrations:100 nM and 1000 nM (sheet 'Samples'); n = 1
# [4] = test system: FLT3; settings: read-out: apparent Kd, n = 1
# [5] = test system: MAP2K1; settings: read-out: apparent Kd; compound concentrations:100 nM and 1000 nM (sheet 'Samples'); n = 1
# [6] = test system: NQO1; settings: read-out: apparent Kd; compound concentrations:100 nM and 1000 nM (sheet 'Samples'); n = 1
# [7] = test system: PIK3C3; settings: read-out: apparent Kd; compound concentrations:100 nM and 1000 nM (sheet 'Samples'); n = 1
# [8] = test system: PIK3CD; settings: read-out: apparent Kd; compound concentrations:100 nM and 1000 nM (sheet 'Samples'); n = 1
# [9] = test system: RIOK2; settings: read-out: apparent Kd; compound concentrations:100 nM and 1000 nM (sheet 'Samples'); n = 1
# [10] = test system: SMC4; settings: read-out: apparent Kd; compound concentrations:100 nM and 1000 nM (sheet 'Samples'); n = 1
# [11] = test system: PIK3CA; settings: read-out: apparent Kd; compound concentrations:100 nM and 1000 nM (sheet 'Samples'); n = 1
# [12] = test system: ZAK; settings: read-out: apparent Kd; compound concentrations:100 nM and 1000 nM (sheet 'Samples'); n = 1
# [13] = test system: CSNK1D; settings: read-out: apparent Kd; compound concentrations: 100 nM and 1000 nM (sheet 'Samples'), CATDS: 0.216607074037657; n = 1
# [14] = test system: MAPK14; settings: read-out: apparent Kd; compound concentrations: 100 nM and 1000 nM (sheet 'Samples'), CATDS: 0.25122803409734401; n = 1
# [15] = test system: MAPKAPK2; settings: read-out: apparent Kd; compound concentrations: 100 nM and 1000 nM (sheet 'Samples'), CATDS: 0.38711156152007697; n = 1
# [16] = test system: RPS6KA1; settings: read-out: apparent Kd; compound concentrations: 100 nM and 1000 nM (sheet 'Samples'), CATDS: 0.20748336668369699; n = 1
# [17] = test system: CSNK2A1;CSNK2A3; settings: read-out: apparent Kd; compound concentrations: 100 nM and 1000 nM (sheet 'Samples'), CATDS: 8.5666768683209493E-2; n = 1
# [18] = test system: EPHA1; settings: read-out: apparent Kd; compound concentrations: 100 nM and 1000 nM (sheet 'Samples'), CATDS: 0.11031803480288301; n = 1
# [19] = test system: IRAK3; settings: read-out: apparent Kd; compound concentrations: 100 nM and 1000 nM (sheet 'Samples'), CATDS: 0.28099060866519798; n = 1
# [20] = test system: NTRK1; settings: read-out: apparent Kd; compound concentrations: 100 nM and 1000 nM (sheet 'Samples'), CATDS: 8.3524015841862198E-2; n = 1
# [21] = test system: PIP4K2C; settings: read-out: apparent Kd; compound concentrations: 100 nM and 1000 nM (sheet 'Samples'), CATDS: 8.5254217094438201E-2; n = 1
# [22] = test system: RIPK2; settings: read-out: apparent Kd; compound concentrations: 100 nM and 1000 nM (sheet 'Samples'), CATDS: 0.49931357158944301; n = 1
# [23] = test system: STK10; settings: read-out: apparent Kd; compound concentrations: 100 nM and 1000 nM (sheet 'Samples'), CATDS: 9.3066944796260806E-2; n = 1
# [24] = test system: TGFBR2; settings: read-out: apparent Kd; compound concentrations: 100 nM and 1000 nM (sheet 'Samples'), CATDS: 0.10303622443246301; n = 1
# [25] = test system: FLT4; settings: read-out: apparent Kd; compound concentrations: 100 nM and 1000 nM (sheet 'Samples'), CATDS: 0.42297219111770701; n = 1
# [26] = test system: JAK2; settings: read-out: apparent Kd; compound concentrations: 100 nM and 1000 nM (sheet 'Samples'), CATDS: 0.17425354278837099; n = 1
# [27] = test system: RET; settings: read-out: apparent Kd; compound concentrations: 100 nM and 1000 nM (sheet 'Samples'), CATDS: 0.369571760306865; n = 1
# [28] = compound concentrations:100 nM and 1000 nM (sheet 'Samples')
smiles,measurement,setting,value
COc1cccc(-n2ncc3c(N/N=C/c4ccc(C)cc4)ncnc32)c1 [GW829877X],potency estimated from few doses,[1]; CATDS: 1,1940 nM
COC(=O)Nc1nc2ccc(Oc3ccc(CC(=O)Nc4cc(C(F)(F)F)ccc4F)cc3)cc2[nH]1 [GW680903X],potency estimated from few doses,[2]; [28],257 nM
same,potency estimated from few doses,[3],404 nM
same,potency estimated from few doses,[4]; [28],713 nM
same,potency estimated from few doses,[5],2320 nM
same,potency estimated from few doses,[6],2020 nM
same,potency estimated from few doses,[7],1510 nM
same,potency estimated from few doses,[8],104 nM
same,potency estimated from few doses,[9],1760 nM
same,potency estimated from few doses,[10],1910 nM
COC(=O)Nc1nc2cc(Oc3ccc(NC(=O)Nc4cccc(SC)c4)cc3)ccc2[nH]1.Cl [GW697999A],potency estimated from few doses,[2]; [28],194 nM
same,potency estimated from few doses,[3],618 nM
same,potency estimated from few doses,[4]; [28],332 nM
same,potency estimated from few doses,[11],205 nM
same,potency estimated from few doses,[8],92.1 nM
same,potency estimated from few doses,[10],2010 nM
same,potency estimated from few doses,[12],1910 nM
Nc1nc(-c2ccccc2F)c(-c2ccnc3ccccc23)s1 [GW560459X],potency estimated from few doses,[13],1180 nM
same,potency estimated from few doses,[14],843 nM
same,potency estimated from few doses,[15],389 nM
same,potency estimated from few doses,[16],1320 nM
COC(=O)Nc1nc2cc(Oc3ccc(NC(=O)Nc4cc(F)ccc4F)cc3)ccc2[nH]1.Cl [GW701424A],potency estimated from few doses,[2]; [28],242 nM
same,potency estimated from few doses,[3],1120 nM
same,potency estimated from few doses,[8],11.2 nM
COc1cc(Nc2nccc(Nc3ccc4c(C)n[nH]c4c3)n2)cc(OC)c1OC [GW612286X],potency estimated from few doses,[17],1870 nM
same,potency estimated from few doses,[1]; CATDS: 9.4804106529145699E-2,1370 nM
same,potency estimated from few doses,[18],909 nM
same,potency estimated from few doses,[19],122 nM
same,potency estimated from few doses,[20],2040 nM
same,potency estimated from few doses,[21],1900 nM
same,potency estimated from few doses,[22],46.6 nM
same,potency estimated from few doses,[23],1450 nM
same,potency estimated from few doses,[24],1090 nM
CN(c1ccc2c(c1)nc(NCc1ccccc1)n2C)c1ccnc(Nc2ccc(CS(C)(=O)=O)cc2)n1.Cl [GW811603A],potency estimated from few doses,"[2]; compound concentrations: 100 nM and 1000 nM (sheet 'Samples'), CATDS: 0.142121036969732",962 nM
same,potency estimated from few doses,"[4]; compound concentrations: 100 nM and 1000 nM (sheet 'Samples'), CATDS: 0.139763894659995",1030 nM
same,potency estimated from few doses,[25],63.4 nM
same,potency estimated from few doses,[26],465 nM
same,potency estimated from few doses,[27],79.9 nM
